Data from PubChem BioAssay (NCI).
The panel holds about 83,000 compounds, 20% with a hit somewhere; the sample as a whole holds those more often.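 Values shown are percent growth following 48 h exposure of cells in 96-well plates to a single concentration of compound; below 10 was considered active.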 Calls of active or inactive are those of the source.

Assays:
Assay in all cases: NCI-60 one-dose screen, 48 h (100 = growth as untreated, 0 = no growth, -100 = all killed)
Conditions in all cases: 10 µM unless noted
[1] = test system: HCT-15 colon
[2] = test system: HT29 colon
[3] = test system: SNB-75 CNS
[4] = test system: SNB-19 CNS
[5] = test system: U251 CNS
[6] = test system: PC-3 prostate
[7] = test system: SK-MEL-5 melanoma
[8] = test system: UACC-62 melanoma
[9] = test system: LOX IMVI melanoma
[10] = test system: SK-MEL-28 melanoma
[11] = test system: SK-MEL-2 melanoma
[12] = test system: EKVX NSCLC
[13] = test system: SN12C renal
[14] = test system: UO-31 renal
[15] = test system: TK-10 renal
[16] = test system: ACHN renal
[17] = test system: CAKI-1 renal
[18] = test system: CCRF-CEM leukemia
[19] = test system: MOLT-4 leukemia
[20] = test system: A498 renal

Measured: growth

CCCCCCCCO/N=C\c1c2c(O)c3c(O)c(C)c4c(c3c1O)C(=O)C(C)(O/C=C\C(OC)C(C)C(OC(C)=O)C(C)C(O)C(C)C(O)C(C)/C=C\C=C(\C)C(=O)N2)O4 (stereo not given)
active: [2] 2.82% | [11] -31.4%
inactive: [1] 19.1% | [3] 36% | [4] 29.2% | [5] 13.7% | [6] 13.1% | [7] 17.7% | [8] 26.2% | [9] 30.2% | [10] 51.5% | [12] 22.5% | [13] 21.8% | [14] 17.7% | [15] 30% | [16] 25% | [17] 13.1% | [18] 19.8% | [19] 12.9%

NCCCCCCNc1cc(-c2cccc(OC(F)(F)F)c2)nc2ccc(N3CCCC3)cc12
active: [1] -54.2% | [2] -2.69% | [3] -32.4% | [5] -59% | [6] -5.66% | [7] -98.4% | [8] -56.9% | [9] -93.6% | [10] -83.4% | [11] -63.6% | [13] -20.1% | [14] -91.5% | [15] -44.4% | [16] -16.6% | [17] -45.9% | [18] -32.2% | [19] -20.7%
inactive: [4] 16.5% | [12] 65.4%

CCCCCN1C=C/C(=C\C(=O)N2CCCc3ccccc32)c2ccccc21
inactive: [1] 102% | [2] 73.2% | [3] 108% | [4] 93.9% | [5] 87.6% | [6] 86.7% | [7] 92.7% | [8] 75.2% | [9] 87.3% | [10] 104% | [11] 90.9% | [12] 76.4% | [13] 89.9% | [14] 75.5% | [15] 105% | [16] 106% | [17] 80.3% | [18] 69.7% | [19] 78.5%

CCN(CC)c1ccc(C(=O)c2ccccc2)cc1
inactive: [1] 105% | [2] 95% | [3] 93.5% | [4] 97.7% | [5] 87.2% | [6] 97.9% | [7] 96.9% | [8] 96% | [9] 100% | [10] 104% | [11] 96.3% | [12] 98.4% | [13] 98.8% | [14] 82% | [15] 97.9% | [16] 98.2% | [17] 83.1% | [18] 104% | [19] 87.6%

Nc1c(C(=O)Nc2ccnc3ccccc23)sc2nc3c(cc12)CN(Cc1ccccc1)CC3
active: [7] 9.7%
inactive: [1] 69.9% | [2] 103% | [3] 110% | [4] 83.7% | [5] 98% | [6] 45.5% | [8] 49.4% | [9] 69.6% | [10] 102% | [11] 101% | [12] 66.1% | [13] 74.6% | [14] 62.2% | [15] 102% | [16] 68.4% | [17] 74.7% | [18] 26.1% | [19] 18.2%

CCc1c(Cl)nc(N)nc1Nc1ccc(C)c(C)c1
inactive: [1] 55.7% | [2] 102% | [3] 93.5% | [4] 96.2% | [5] 88.1% | [6] 95.8% | [7] 92.9% | [8] 92.8% | [9] 85.7% | [10] 103% | [11] 99.3% | [12] 89.2% | [13] 99.9% | [14] 90.8% | [15] 103% | [16] 99.7% | [17] 86.5% | [18] 100% | [19] 94.4%

COc1ccc(NC(=O)c2cc(NCc3cc(O)ccc3O)ccc2O)cc1
inactive: [1] 97% | [2] 89.7% | [3] 101% | [4] 90% | [5] 91.1% | [6] 64.1% | [7] 92.6% | [8] 94.6% | [9] 94.3% | [10] 98.5% | [11] 89.3% | [12] 100% | [13] 85.8% | [14] 65.8% | [15] 118% | [16] 97.4% | [17] 107% | [18] 28.5% | [19] 65.2%

N=C(N)c1ccc(OCCCCCCCCCCOc2ccc(C(=N)N)cc2)cc1
active: [2] -90.8% | [3] -76.9% | [4] -91.9% | [5] -85.5% | [6] -91.3% | [7] -96.1% | [8] -97.2% | [9] -97.3% | [10] -93.9% | [11] -90.3% | [12] -84.4% | [13] -96.3% | [15] -93.5% | [16] -21.3% | [17] -94.8% | [18] -47.8% | [19] -61%
inactive: [1] 37.3% | [14] 43.9%

COc1cc(C=O)ccc1OC1OC(COC(C)=O)C(OC(C)=O)C(OC(C)=O)C1OC(C)=O (stereo not given)
inactive: [1] 99.3% | [2] 105% | [3] 106% | [4] 103% | [5] 94.2% | [6] 95.8% | [7] 98.2% | [8] 100% | [9] 103% | [10] 110% | [11] 98.6% | [12] 99.9% | [13] 97.9% | [14] 93.1% | [15] 107% | [16] 107% | [17] 98.8% | [18] 54.9% | [19] 110%

Nc1c(S(=O)(=O)O)cc2c3c(cccc13)C(=O)OC2=O
inactive: [1] 95.9% | [2] 106% | [3] 79.2% | [4] 99.7% | [5] 97.8% | [6] 106% | [7] 102% | [8] 97.8% | [9] 94.3% | [10] 115% | [11] 51% | [12] 91.5% | [13] 98.9% | [14] 86.7% | [15] 127% | [16] 95.2% | [17] 79.9% | [20] 106% | [18] 102% | [19] 88.9%

COc1cc2nc(-c3ccc(C(F)(F)F)cc3)cc(OCCN3CCCCC3)c2cc1OC
inactive: [1] 43.7% | [2] 46.4% | [3] 54.4% | [4] 91.1% | [5] 72.3% | [6] 61.3% | [7] 70.4% | [8] 89.7% | [10] 70.2% | [11] 105% | [12] 62.4% | [13] 63.6% | [14] 54.3% | [15] 93.9% | [16] 81.4% | [17] 45.2% | [18] 78.8% | [19] 65.3%
active: [9] -15.5%

O=C(O)c1ccc(NCc2cn(-c3ccc(C(F)(F)F)cc3)nc2-c2ccc(C(=O)O)cc2)cc1
inactive: [1] 101% | [2] 108% | [3] 91.8% | [4] 101% | [5] 99.7% | [6] 108% | [7] 103% | [8] 101% | [9] 99.4% | [10] 112% | [11] 112% | [12] 98% | [13] 103% | [14] 84.2% | [15] 106% | [16] 109% | [17] 95.8% | [18] 106% | [19] 109%

Fc1ccc(-c2cn3c(nc4ccccc43)c(-c3ccccc3)n2)cc1
inactive: [1] 94% | [2] 78.4% | [3] 68.9% | [4] 103% | [5] 91.5% | [6] 85% | [7] 88.6% | [8] 78.9% | [9] 106% | [10] 185% | [11] 109% | [12] 108% | [13] 89.2% | [14] 80.4% | [15] 113% | [16] 92.7% | [17] 84.9% | [20] 111% | [19] 92.4%

CCOC(=O)/C(C#N)=C1/NNC(=Nc2cccnc2)S1
inactive: [1] 101% | [2] 98.3% | [3] 92% | [4] 95.9% | [5] 94.1% | [6] 88.6% | [7] 98.6% | [8] 95.5% | [9] 95.7% | [10] 105% | [11] 107% | [12] 98.7% | [13] 98.6% | [14] 92.1% | [15] 102% | [16] 100% | [17] 97.1% | [18] 106% | [19] 106%

CCCCCC(=O)Oc1ccc(/C(=C(/C)Cc2ccc(OC)cc2)c2ccc(OCCCN(C)C)cc2)cc1
inactive: [1] 24.6% | [2] 10.8% | [3] 77% | [4] 84.1% | [5] 56.2% | [6] 86.2% | [7] 63.5% | [8] 47.7% | [9] 50.7% | [11] 114% | [12] 88.7% | [13] 79.5% | [14] 58.6% | [15] 100% | [16] 91.9% | [17] 78.3% | [18] 68.1% | [19] 53.5%
active: [10] -1.63%

COc1ccc(C(=O)c2cc(C)c(OC)c(C)c2)c(OC)c1NC(C)=O
inactive: [1] 16.3% | [3] 56.2% | [4] 22.9% | [5] 21.4% | [6] 20.9% | [7] 20.6% | [8] 31.6% | [9] 32% | [10] 49.5% | [11] 26% | [12] 56% | [13] 34.8% | [14] 40% | [15] 51.9% | [16] 24.9% | [17] 42.4% | [18] 20.8% | [19] 38.7%
active: [2] 3.24%
